Screening results from PubChem.
Most compounds without a hit are left out; they make up all but 3.3% or so of the library.
AmpC inh detg – qHTS Inhibitors of AmpC Beta-Lactamase (assay with detergent) | P00811 | AmpC hydrolysis of nitrocefin, absorbance 480 nm, 0.01% Triton | Potency, µM (highest dose often 114 µM), without a hit: at the top dose activity change, negative = inhibition, most hits filed as inhibitors | actives 0.041% (n = 370,000);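 note: 0% = no-compound wells and -100% = no-enzyme wells; nearly all actives have a fitted effect of over 25% in size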
Target sequence (P00811 whole entry, looked up): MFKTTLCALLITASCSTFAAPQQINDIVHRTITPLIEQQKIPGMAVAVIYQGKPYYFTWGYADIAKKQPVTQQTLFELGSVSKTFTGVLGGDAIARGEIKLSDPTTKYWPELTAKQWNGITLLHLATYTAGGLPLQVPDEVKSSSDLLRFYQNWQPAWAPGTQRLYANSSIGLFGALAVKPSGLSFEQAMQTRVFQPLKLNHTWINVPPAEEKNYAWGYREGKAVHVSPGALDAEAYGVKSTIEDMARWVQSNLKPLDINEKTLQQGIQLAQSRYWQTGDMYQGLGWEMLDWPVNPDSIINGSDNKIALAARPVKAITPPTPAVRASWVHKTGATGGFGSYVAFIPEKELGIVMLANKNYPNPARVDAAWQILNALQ
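AmpC (5.3 nM in the dispensed reagent) in 20 mM phosphate pH 7.0 with 0.01% (detergent screen) or 0.0001% Triton X-100 was preincubated with compounds for 15 min at room temperature. Nitrocefin was then added from an 800 uM solution, and hydrolysis was followed at 480 nm.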
AmpC no deterg – qHTS Inhibitors of AmpC Beta-Lactamase (assay without detergent) | P00811 | AmpC nitrocefin hydrolysis, absorbance 480 nm, 0.0001% Triton | actives 0.52% (n = 330,000) | AID 485341, 2010 | Potency, µM (highest dose often 57.1 µM), inactives show top-dose activity change, negative = inhibition, actives largely listed as inhibitors;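 note: plate controls were no compound for no effect and no enzyme for full effect; nearly all actives have a fitted effect of over 20% in size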
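AmpC (5.3 nM in the dispensed reagent) in 20 mM phosphate pH 7.0 with 0.01% (detergent screen) or 0.0001% Triton X-100 was preincubated with compounds for 15 min at room temperature. Nitrocefin was then added from an 800 uM solution, and hydrolysis was followed at 480 nm.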
Sm TGR inh – qHTS Assay for the Inhibitors of Schistosoma Mansoni Peroxiredoxins; AID 485364, 2010; actives 3% (n = 360,000); Potency, µM (titrated, usually from 114 µM), for inactives: top-dose activity change, negative = inhibition, usual class: inhibitors; Schistosoma mansoni thioredoxin glutathione reductase (TGR), Q962Y6; purified TGR, DTNB reduction, TNB absorbance 405 nm; note: nearly all actives have a fitted effect of over 60% in size
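Kinetic colorimetric format: TGR-catalysed, NADPH-driven DTNB reduction monitored via TNB absorbance. Enzyme dispensed at 20 nM; compound exposure 15 min at room temperature before reaction start.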
The depositor's hits bear a star; ? = inconclusive; . = no result given; ! = repeats disagree; [ ] = another dose, or the depositor's remark. Calls come from the whole dose curve; as a rule, active = well fitted curve in the direction sought with a large enough effect; inconclusive = small, poorly fitted or top-dose-only effect, or another doubt; inactive = no such curve, though single readings can be large; an effect the other way counts as inactive or inconclusive. Unless noted, % is set by controls: 0 for no effect and ±100 for the full control effect; potency is the fitted concentration of half-maximal effect.

SMILES | AmpC inh detg | AmpC no deterg | Sm TGR inh
Cn1cc(CN2CCCC(C(=O)c3cccs3)C2)c(-c2cccc(Cl)c2)n1 (configuration not stated) | 6% | 67% | 10%
CC(OC(=O)c1ccccc1C(=O)N(C)Cc1ccccc1)C(=O)NC1(C#N)CCCCC1 (configuration not stated) | -20% | 53% | 6%
CCc1ccc(C2c3c(n[nH]c3C)C(=O)N2c2ccc(C)cc2)cc1 (configuration not stated) | 3% | . | -7%
CC1=C(C(=O)O)N2C(=O)C(NC(=O)c3ccccc3Cl)C2SC1 (configuration not stated) | 71µM* | -31% | ?
CCCC[C@]12Cc3ccccc3C(O1)c1c(cc(-c3ccccc3)oc1=O)O2 | -11%[22.9 µM] | -31%[11.4 µM] | 3.2µM*
CC1=NNC(=O)C1C(c1ccc(Cl)cc1)C(C#N)C#N (configuration not stated) | -5% | -17% | 11µM*
CC(Nc1ncnc2c1cnn2-c1cccc(Cl)c1)c1ccccc1 (configuration not stated) | 11% | . | 5%
O=C1/C(=C/Nc2ccc3c(c2)OCO3)CCc2ccccc21 | 0% | 0% | ?
CCNC(=S)/C(=C(/[O-])c1ccc([N+](=O)[O-])cc1)[n+]1ccccc1 | -4% | -22% | -8%
CN1C(=O)N(C)C(=O)C2(Cc3c(ccc4ccccc34)N(C)C2)C1=O | -7% | 21% | -27%
CC1(C)Oc2ccc3ccc(=O)oc3c2[C@H](O)[C@H]1O | 2% | -3% | 1%
Cc1ccc(C)c(/C(O)=C2/C(=O)C(=O)N(CCN3CCOCC3)C2c2ccc(C)o2)c1 (configuration not stated) | -14% | 1% | ?
COc1ccc(S(=O)(=O)N(CC(=O)Nc2ccccc2Br)Cc2ccccc2)cc1 | 14% | . | 0%
Nc1nnc(-c2ccc(Cl)cc2)o1 | -1% | 0% | 8%
Cc1ccc(S(=O)(=O)N(CC(=O)Nc2ccc(Cl)cc2)C(=O)N2CCN(C)CC2)cc1 | -27% | -16% | 0%
CC(=O)c1ccc(OCc2cc(C(=O)N3CC4C[C@@H]5CC3C[C@H](C4)C5)no2)cc1 | -14% | 71% | -26%
Oc1ccc(Cl)cc1CNCc1ccc(F)c(F)c1 | -6% | -23% | -16%
CCc1ccccc1NC(=O)CSC1=C(C#N)C(c2ccc(O)c(OC)c2)C2=C(CCCC2=O)N1 (configuration not stated) | -19% | -34% | 40µM*
O=c1cc(CN2CCN(Cc3ccccc3)CC2)c2cc3c(cc2o1)CCC3 | -4% | 27% | 35µM*
COC(=O)c1cc(S(=O)(=O)N(Cc2ccccc2)C(C)(C)C)c[nH]1 | ? | -24% | -16%
Cc1nc2nc(-c3ccco3)nn2c(C)c1Cl | -10% | -17% | 22µM*
O=C(O)CCc1ccc(-c2ccc(Cl)cc2)n1NC(=O)c1ccc(O)cc1 | 3% | -40% | -30%
COc1cc(/C=N/NC(=O)CCOc2ccccc2C)cc(Br)c1O | 1% | 22µM* | -17%
COC(CNC(=O)c1ccc(CS(=O)(=O)c2ccccc2)o1)OC | 2% | -17% | 18µM*
Cc1cc(O)c(C=O)c2c1C(=O)Oc1c(CO)c(O)c3c(c1O2)C(O)OC3=O (configuration not stated) | 50µM* | -41% | 14µM*
SMILES | AmpC inh detg | AmpC no deterg | Sm TGR inh
CCOc1ccc(Nc2ncnc3c2cnn3C)cc1 | -3% | -13% | 17%
CCC(=O)NC(c1cccs1)c1ccc2cccnc2c1O (configuration not stated) | 3% | -13% | 0%
CCc1ccc(NC(=O)c2ccc3c(=O)n4nc(Nc5ccccc5C)sc4nc3c2)cc1 | -6% | . | -1%
O=C(Cc1ccccc1)NCCc1c[nH]c2ccccc12 | -2% | -11% | -3%
COc1ccc(S(=O)(=O)N2CCOC2CNC(=O)C(=O)NCc2ccccc2Cl)cc1 (configuration not stated) | 0% | -2% | 10%
CCc1ccc(-n2c(O)c(C=NCCN(CC)CC)c(=O)[nH]c2=O)cc1 | -3% | -15% | 22µM*
CC(=O)Nc1nonc1NC(C)=O | ? | 116% | -1%
CCOC(=O)CNc1nnc(SCC(=O)OCC)[nH]c1=O | -8% | -13% | 56µM*
Cc1cccc(OCCn2c(-c3ccco3)nc3ccccc32)c1 | -10% | 1% | ?
Cc1ccc(-c2nc(-c3cccnc3)sc2CC(=O)O)cc1 | -1% | 72% | -18%
Cc1[nH][nH]c(=O)c1C(c1ccc(-c2ccc(Cl)c(C(=O)O)c2)o1)c1c(C)[nH][nH]c1=O | 0% | -8% | 16µM*
COC(=O)C1CCN(c2c([N+](=O)[O-])cc(C(F)(F)F)cc2[N+](=O)[O-])CC1 | 3% | 0.25µM* | 4%
Cc1nnc(N2C(=O)c3ccc(Br)cc3C2=O)s1 | -7% | -21% | -11%
COc1ccc(C[C@H]2CN3C(=NC[C@@H]3Cc3ccccc3)N2C[C@H](C)NC(=O)CCC2CCCCC2)cc1 | -4% | 92% | -7%
CCC(OC(=O)c1nsc(Cl)c1Cl)C(=O)NCCc1ccccc1 (configuration not stated) | -4% | -9% | 0%
CCn1c(=O)c2cc(C(=O)NCCc3cccc(C)c3)sc2c2ccccc21 | -9% | . | -5%
CN(CC(=O)Nc1ccc(F)c(F)c1F)C(=O)CCN1C(=O)C2CCCCC2C1=O (configuration not stated) | 5% | -5% | 2%
O=C(C1=C(O)C(=O)N(Cc2ccco2)C1c1cccc(O)c1)c1ccco1 (configuration not stated) | ? | -20% | ?
COCCNc1oc(-c2ccco2)nc1S(=O)(=O)c1ccccc1 | -1% | 0% | 50µM*
O=C(CCSCCC(=O)N1CCCC1)N1CCCC1 | -1% | -1% | 40µM*
O=C(N/N=C/C1CC2C=CC1C2)c1ccccc1O (configuration not stated) | -2% | -23% | -5%
CCCNC(=O)COc1ccc(S(=O)(=O)Nc2ccc(C)cc2)cc1 | -2% | 1% | 6%
O=C(CCl)NC(Cc1ccccc1)c1ccccc1 (configuration not stated) | -4% | -19% | 22µM*
COc1ccc(/C=C/C(=O)NCCCc2ccccc2)cc1OC | -11% | -3% | -20%
CCOC(=O)/C(C(C)=O)=C1/OC(=O)c2ccccc21 | -10% | -6% | 11µM*
CCCn1c(CC)nc([N+](=O)[O-])c1S(=O)(=O)c1ccccc1 | -15% | -20% | ?
CC(C)(C)C(=O)NC(=S)NCc1ccccc1 | 0% | -6% | 40µM*
S=c1[nH]nc(-c2cc(-c3ccco3)[nH]n2)n1-c1ccccc1Cl | -6% | -38% | 40µM*
Cc1ccc(NC(=O)CSc2nc(=O)n(CCN(C)C)c3c2CCCC3)cc1Cl | -12% | 192% | -9%
